Consider 45 compounds from article PMC4336329 (PLoS ONE, 2015).

Molecules are shown by their SMILES. About 2,200 (0.71%) of roughly 310,000 compounds showed an effect of 50% or more. The effect is printed as a negative number. Shown is part of a subset that was picked to be rich in strong results.

The target of the assay is human ether-à-go-go-related gene (hERG) potassium channel (human, UniProt Q12809). Kind of assay: primary screen, population patch clamp on CHO cells stably expressing hERG; higher = less effect of the substance.
Chain of human ether-à-go-go-related gene (hERG) potassium channel (Q12809 whole entry, looked up): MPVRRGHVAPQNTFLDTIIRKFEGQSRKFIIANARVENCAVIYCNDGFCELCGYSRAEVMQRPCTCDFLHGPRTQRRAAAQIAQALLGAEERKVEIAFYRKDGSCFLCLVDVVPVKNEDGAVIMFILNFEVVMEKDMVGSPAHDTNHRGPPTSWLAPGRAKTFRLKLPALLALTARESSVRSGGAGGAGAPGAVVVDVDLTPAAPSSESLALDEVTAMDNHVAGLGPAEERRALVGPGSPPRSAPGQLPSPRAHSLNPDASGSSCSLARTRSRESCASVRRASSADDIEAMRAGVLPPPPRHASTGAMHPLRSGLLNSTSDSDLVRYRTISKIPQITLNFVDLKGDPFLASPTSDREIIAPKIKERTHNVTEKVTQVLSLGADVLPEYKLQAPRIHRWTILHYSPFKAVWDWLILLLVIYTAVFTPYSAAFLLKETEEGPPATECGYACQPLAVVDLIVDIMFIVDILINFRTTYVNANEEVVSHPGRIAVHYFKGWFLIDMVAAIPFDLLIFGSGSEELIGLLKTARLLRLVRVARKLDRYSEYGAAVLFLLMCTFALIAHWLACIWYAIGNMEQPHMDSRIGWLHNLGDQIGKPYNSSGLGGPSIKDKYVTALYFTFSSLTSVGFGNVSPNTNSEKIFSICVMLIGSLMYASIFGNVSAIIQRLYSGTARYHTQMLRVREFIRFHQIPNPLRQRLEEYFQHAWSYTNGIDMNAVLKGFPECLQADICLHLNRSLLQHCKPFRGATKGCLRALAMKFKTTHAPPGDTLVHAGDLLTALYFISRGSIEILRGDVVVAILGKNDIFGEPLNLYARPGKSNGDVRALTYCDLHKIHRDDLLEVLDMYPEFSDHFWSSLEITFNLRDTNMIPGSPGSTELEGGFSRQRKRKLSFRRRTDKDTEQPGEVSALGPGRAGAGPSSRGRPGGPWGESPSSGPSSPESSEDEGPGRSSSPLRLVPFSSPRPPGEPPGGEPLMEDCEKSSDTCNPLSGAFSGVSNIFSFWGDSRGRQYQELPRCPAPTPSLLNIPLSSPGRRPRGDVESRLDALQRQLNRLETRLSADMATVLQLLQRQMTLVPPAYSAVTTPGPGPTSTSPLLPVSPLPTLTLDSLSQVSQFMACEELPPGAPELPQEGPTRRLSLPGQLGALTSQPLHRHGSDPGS
In the case of `O=C(COC(=O)C1CCN(C(=O)c2ccc(Cl)cc2)CC1)Nc1ccccc1F`, the “hERG current change (%, negative = inhibition) at 1uM” value is recorded as -11.5%. To `CC(=O)Nc1ccc(CN(C)CC2CCCN(CCc3cccc(C(F)(F)F)c3)C2)cc1` (stereo not drawn) belongs -18.4%. To `CCCc1cc(NCCCN2CCOCC2)n2c(nc3ccccc32)c1C#N` belongs -37%. To `COCCCN(C)C1CCN(C(=O)Nc2ccc(F)cc2)CC1` belongs -2.37%; to `CC(C)=CC(=O)N1CCCC(N2CCN(c3ccc(F)cc3)CC2)C1` (stereo not drawn), 19.1%; to `Cc1ccccc1Nc1nc(N)nc(CSc2nc3ccccc3c(=O)n2C)n1`, 9.44%. For the compound `COC(=O)[C@@H]1C[C@]2(OC(=O)c3ccccc3)C=CC(=O)C[C@@H]2N1C(=O)OCc1ccccc1`, the “hERG current change (%, negative = inhibition) at 1uM” value is on record as 11.9%. `Cn1c(CCN2CCN(c3ccccn3)CC2)nc2cc(NS(=O)(=O)c3ccc(Cl)cc3)ccc21`: the “hERG current change (%, negative = inhibition) at 1uM” value is given as -69.2%.

In the case of `CC(=O)Nc1ccc(S(=O)(=O)NCc2ccc(C(=O)NCCCN3CCC(C)CC3)cc2)cc1`, the “hERG current change (%, negative = inhibition) at 1uM” value is reported as 16.7%. In the case of `CCN(CCCNC(=O)Cn1ncc2c([nH]c3ccccc32)c1=O)Cc1ccccc1`, the “hERG current change (%, negative = inhibition) at 1uM” value is listed as -2.84%. For the compound `COc1ccc(-n2c(SCC(=O)Nc3nc(C)cs3)nnc2-c2ccoc2C)cc1`, the “hERG current change (%, negative = inhibition) at 1uM” value was -85%. In the case of `Cc1ccc(Cn2c(N)c(S(=O)(=O)c3cccs3)c3nc4ccccc4nc32)cc1`, the “hERG current change (%, negative = inhibition) at 1uM” value is reported as 5.35%.

Turning to `COc1cccc(CN2CCC(C(=O)N3CCN(c4ccccc4F)CC3)CC2)c1`, the “hERG current change (%, negative = inhibition) at 1uM” value was -20.8%. Regarding `COc1ccc(C(=O)Nc2c(C)ccc3nsnc23)cc1[N+](=O)[O-]`, the “hERG current change (%, negative = inhibition) at 1uM” value was 3.23%.

Regarding `COc1ccc(CC(=O)NCC2CCCN(Cc3ccc(OC)cc3F)C2)cc1` (stereo not drawn), the “hERG current change (%, negative = inhibition) at 1uM” value is 6.22%.

On to `O=C1CC2(CCN(C(=O)c3ccccc3[N+](=O)[O-])CC2)Oc2ccccc21`, for which the “hERG current change (%, negative = inhibition) at 1uM” value was -19%. For `CCN(CC)S(=O)(=O)c1cc(C(=O)Nc2cccnc2)ccc1Cl`, the “hERG current change (%, negative = inhibition) at 1uM” value turned out to be -40.3%. To `CCOc1cc(/C=N/NC(=O)CNc2ccc(C)cc2)ccc1OC(=O)c1ccccc1` belongs -0.419%.

For the compound `CCCN1CCN(c2ccc([N+](=O)[O-])cc2C#N)CC1`, the “hERG current change (%, negative = inhibition) at 1uM” value is given as -57.8%. To `COc1ccc(OCCC(=O)c2ccc(OC)cc2)cc1` belongs 4.68%. As for `Cc1ccc(N(CC(O)CN2CCCCC2)S(=O)(=O)c2ccc(C)cc2)cc1` (stereo not drawn), the “hERG current change (%, negative = inhibition) at 1uM” value was 12.8%.

On to `CC(=O)Nc1ccc(SCC(=O)Nc2ccccc2Oc2ccccc2)cc1`, for which the “hERG current change (%, negative = inhibition) at 1uM” value is reported as 3.2%. To `O=[N+]([O-])c1cccc(C(=NCc2ccccc2)NO)c1` belongs 15.5%; to `COc1ccc(Nc2nnc(Cc3ccncc3)c3ccccc23)c(OC)c1`, -66.6%. With `O=C(CCSc1nc2ccccc2o1)N1CCOCC1`, the “hERG current change (%, negative = inhibition) at 1uM” value is reported as 8.39%. For `CCOc1ccc(C(=O)N2CCN(Cc3ccccc3)CC2)cc1`, the “hERG current change (%, negative = inhibition) at 1uM” value was -60.3%. As to `CC(C)(C)CC(=O)OCC(=O)Nc1cc(C(C)(C)C)nn1-c1ccccc1`, the “hERG current change (%, negative = inhibition) at 1uM” value worked out at -12.9%. Turning to `CCOc1ccc(OCCN2CCCCC2)cc1.O=C(O)C(=O)O`, the “hERG current change (%, negative = inhibition) at 1uM” value is -4.9%. To `CCOc1cccc2sc(N(CCCN(C)C)C(=O)Cc3ccccc3)nc12.Cl` belongs -83.7%. Turning to `O=C(NCCNc1ccccc1[N+](=O)[O-])c1cc(F)c(F)cc1Cl`, the “hERG current change (%, negative = inhibition) at 1uM” value was -2.68%.

Turning to `CCCCSc1nnc(-c2cc(Br)ccc2N)c(=O)[nH]1`, the “hERG current change (%, negative = inhibition) at 1uM” value is on record as 0.939%. Consider `CCn1c(SCC(=O)Nc2ccccc2OC)nc(O)cc1=O`, for which the “hERG current change (%, negative = inhibition) at 1uM” value is 10%.

Turning to `Cc1ccc(N2C(=O)C(CN3CCOCC3)C2c2ccccc2)cc1` (stereo not drawn), the “hERG current change (%, negative = inhibition) at 1uM” value was found to be -1.12%. As to `Cc1oc(-c2ccc(Cl)cc2)nc1CN1CCCC(C(=O)NCc2ccccn2)C1` (stereo not drawn), the “hERG current change (%, negative = inhibition) at 1uM” value is on record as -44.2%. Regarding `CN1C2CCC1CC(OC(=O)c1ccc(Cl)cc1)C2.Cl` (stereo not drawn), the “hERG current change (%, negative = inhibition) at 1uM” value is on record as -9.75%.

In the case of `CC(C)(C)c1nc2ccccc2[nH]1`, the “hERG current change (%, negative = inhibition) at 1uM” value amounted to 10.8%. In the case of `CN1/C(=C\C=O)C(C)(C)c2ccccc21`, the “hERG current change (%, negative = inhibition) at 1uM” value worked out at 3.65%. For the compound `Cc1cc2[nH]c3c(c[n+](C)c4ccccc34)c2cc1C.[I-]`, the “hERG current change (%, negative = inhibition) at 1uM” value is -75.9%.

Regarding `Cc1onc(-c2ccccc2Cl)c1C(=O)N1CCN(c2ccccc2)CC1`, the “hERG current change (%, negative = inhibition) at 1uM” value is recorded as 1.1%.

Regarding `CS(=O)(=O)N(CC(=O)N1CCCCCC1)c1cccc([N+](=O)[O-])c1`, the “hERG current change (%, negative = inhibition) at 1uM” value was 2.29%. To `O=C(NCCN1CCCCC1)c1cc(OCC(F)(F)F)ccc1OCC(F)(F)F` belongs -17.2%; to `CN1CCN(c2ccccc2NC(=O)c2ccc(-c3cccc([N+](=O)[O-])c3)o2)CC1`, -0.213%. To `CCc1cc(=O)oc2cc(C)cc(OC(C)C(=O)NCCCn3ccnc3)c12` (stereo not drawn) belongs 2.72%. On to `Nc1nc(SCCC(F)=C(F)F)n[nH]1`, for which the “hERG current change (%, negative = inhibition) at 1uM” value turned out to be 4.82%. To `CCOc1ccc(-c2cc(C)[n+](CCc3ccc(OC)c(OC)c3)c(-c3ccc(OCC)cc3)c2)cc1.[O-][Cl+3]([O-])([O-])[O-]` belongs -70.1%.
